# Reference: PMC7862700, “An all-to-all approach to the identification of sequence-specific readers for epigenetic DNA modifications on cytosine”
# Tests used:
# Assay in all cases: DAPPL (digital affinity profiling via proximity ligation, sequencing); 10 mM Tris-HCl pH 7.5, 50 mM NaCl, 1 mM DTT, 4% glycerol, room temperature, 30 min; GST-TFs on glutathione beads, 16-mer random dsDNA library, 0.1% formaldehyde crosslink after washing; high values mean tight binding
# FLI1 = biological target: T1, FLI1 (Homo sapiens, UniProt Q01543 1-452); details: protein: recombinant; tags: N-terminal GST; dsDNA, one strand shown
# T1 sequence: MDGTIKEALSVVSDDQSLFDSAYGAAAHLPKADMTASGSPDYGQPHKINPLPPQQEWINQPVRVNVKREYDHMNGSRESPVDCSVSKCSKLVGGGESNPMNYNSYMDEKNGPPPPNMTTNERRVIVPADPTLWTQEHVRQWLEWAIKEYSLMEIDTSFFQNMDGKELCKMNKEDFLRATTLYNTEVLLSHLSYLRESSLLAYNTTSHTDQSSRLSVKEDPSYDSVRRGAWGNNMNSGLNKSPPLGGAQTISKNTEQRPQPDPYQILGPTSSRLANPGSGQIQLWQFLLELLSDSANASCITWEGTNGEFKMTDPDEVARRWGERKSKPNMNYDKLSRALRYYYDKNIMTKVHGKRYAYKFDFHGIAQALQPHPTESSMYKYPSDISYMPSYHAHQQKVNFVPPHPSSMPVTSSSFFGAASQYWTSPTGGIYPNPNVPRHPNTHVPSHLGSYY
# How it was run: (§1)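 Pools of DNA-barcoded human transcription factors, expressed in yeast as GST fusions on glutathione beads and combined with a tag-only sample, were incubated with 200 nmole of a 16-mer random double-stranded DNA library. Incubation took 30 min at room temperature in Tris/NaCl/DTT/glycerol buffer and was followed by washing, 0.1% formaldehyde crosslinking, proximity ligation (BsaI/T4 ligase, 1 h, 37 °C), PCR amplification and sequencing on an Illumina NextSeq500. Binding signal is the ratio of a hexamer's read frequency for a factor to its frequency for the tag-only sample.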
# ELK1 = biological target: T2, ELK1 (Homo sapiens, UniProt P19419 1-428); details: protein: recombinant; tags: N-terminal GST; dsDNA, one strand shown
# T2 sequence: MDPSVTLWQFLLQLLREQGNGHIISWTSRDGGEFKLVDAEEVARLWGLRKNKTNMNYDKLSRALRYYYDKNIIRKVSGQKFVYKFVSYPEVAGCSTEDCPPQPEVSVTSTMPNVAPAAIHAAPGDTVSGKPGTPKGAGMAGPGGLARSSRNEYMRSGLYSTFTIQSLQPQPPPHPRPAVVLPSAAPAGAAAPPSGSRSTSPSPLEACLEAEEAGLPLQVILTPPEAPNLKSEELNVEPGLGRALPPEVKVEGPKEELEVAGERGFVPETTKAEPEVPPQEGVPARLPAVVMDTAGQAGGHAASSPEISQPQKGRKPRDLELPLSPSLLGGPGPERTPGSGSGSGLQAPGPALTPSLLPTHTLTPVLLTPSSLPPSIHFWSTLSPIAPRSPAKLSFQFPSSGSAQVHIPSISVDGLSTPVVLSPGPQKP
# How it was run: as §1
# GABPA = biological target: T3, GABPA (Homo sapiens, UniProt Q06546 1-454); details: protein: recombinant; tags: N-terminal GST; dsDNA, one strand shown
# T3 sequence: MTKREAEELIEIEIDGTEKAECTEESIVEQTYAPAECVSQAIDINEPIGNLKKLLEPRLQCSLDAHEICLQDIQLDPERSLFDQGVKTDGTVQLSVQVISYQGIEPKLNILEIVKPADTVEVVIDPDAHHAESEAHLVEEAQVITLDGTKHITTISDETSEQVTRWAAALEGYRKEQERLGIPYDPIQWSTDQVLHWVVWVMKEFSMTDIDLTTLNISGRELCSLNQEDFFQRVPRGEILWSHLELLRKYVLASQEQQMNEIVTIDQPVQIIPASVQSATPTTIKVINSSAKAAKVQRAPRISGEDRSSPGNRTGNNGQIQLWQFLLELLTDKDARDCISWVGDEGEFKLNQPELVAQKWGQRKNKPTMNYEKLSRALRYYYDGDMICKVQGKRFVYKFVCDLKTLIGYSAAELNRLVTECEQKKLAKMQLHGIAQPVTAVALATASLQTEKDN
# How it was run: as §1
# ERG = biological target: T4, ERG (Homo sapiens, UniProt P11308 1-479); details: protein: recombinant; tags: N-terminal GST; dsDNA, one strand shown
# T4 sequence: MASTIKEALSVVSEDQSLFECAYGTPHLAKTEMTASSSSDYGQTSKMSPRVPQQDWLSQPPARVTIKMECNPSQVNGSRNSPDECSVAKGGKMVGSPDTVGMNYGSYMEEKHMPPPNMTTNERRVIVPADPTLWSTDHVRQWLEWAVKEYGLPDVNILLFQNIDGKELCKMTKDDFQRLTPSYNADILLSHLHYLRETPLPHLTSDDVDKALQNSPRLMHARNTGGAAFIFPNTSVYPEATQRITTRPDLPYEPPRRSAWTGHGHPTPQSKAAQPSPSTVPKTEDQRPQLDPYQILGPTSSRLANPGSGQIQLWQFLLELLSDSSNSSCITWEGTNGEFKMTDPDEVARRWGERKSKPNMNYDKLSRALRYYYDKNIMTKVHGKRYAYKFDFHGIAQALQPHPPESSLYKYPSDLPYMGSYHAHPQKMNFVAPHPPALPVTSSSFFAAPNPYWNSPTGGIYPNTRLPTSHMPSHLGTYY
# How it was run: as §1
# ELF1 = ELF1 (Homo sapiens, UniProt P32519 1-619); details: protein: recombinant; tags: N-terminal GST; dsDNA, one strand shown
# How it was run: as §1
# EHF = biological target: T5, EHF (Homo sapiens, UniProt Q9NZC4 1-300); details: protein: recombinant; tags: N-terminal GST; dsDNA, one strand shown
# T5 sequence: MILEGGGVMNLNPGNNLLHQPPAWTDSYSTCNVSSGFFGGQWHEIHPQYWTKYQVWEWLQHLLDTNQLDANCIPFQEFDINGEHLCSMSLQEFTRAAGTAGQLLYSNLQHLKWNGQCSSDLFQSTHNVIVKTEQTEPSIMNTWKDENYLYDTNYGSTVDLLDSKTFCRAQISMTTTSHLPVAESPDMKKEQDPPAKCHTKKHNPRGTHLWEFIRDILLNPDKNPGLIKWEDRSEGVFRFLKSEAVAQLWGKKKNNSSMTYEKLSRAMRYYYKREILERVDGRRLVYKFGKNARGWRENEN
# How it was run: as §1
# SPI1 = SPI1 (Homo sapiens, UniProt P17947 1-270); details: protein: recombinant; tags: N-terminal GST; dsDNA, one strand shown
# How it was run: as §1
# SPIB = SPIB (Homo sapiens, UniProt Q01892 1-262); details: protein: recombinant; tags: N-terminal GST; dsDNA, one strand shown
# How it was run: as §1
# FEV = biological target: T6, FEV (Homo sapiens, UniProt Q99581 1-238); details: protein: recombinant; tags: N-terminal GST; dsDNA, one strand shown
# T6 sequence: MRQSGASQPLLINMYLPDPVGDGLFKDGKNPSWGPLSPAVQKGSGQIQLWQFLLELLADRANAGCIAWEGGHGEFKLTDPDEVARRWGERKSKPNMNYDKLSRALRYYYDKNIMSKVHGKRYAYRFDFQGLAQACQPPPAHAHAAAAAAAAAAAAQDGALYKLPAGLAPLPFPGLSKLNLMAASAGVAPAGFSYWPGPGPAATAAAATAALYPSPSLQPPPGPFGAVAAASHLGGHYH
# How it was run: as §1
# ETV5 = ETV5 (Homo sapiens, UniProt P41161 1-510); details: protein: recombinant; tags: N-terminal GST; dsDNA, one strand shown
# How it was run: as §1
# HSF1 = HSF1 (Homo sapiens, UniProt Q00613 1-529); details: protein: recombinant; tags: N-terminal GST; chain copies: 3; dsDNA, one strand shown
# How it was run: as §1
# SPIC = biological target: T7, SPIC (Homo sapiens, UniProt Q8N5J4 1-248); details: protein: recombinant; tags: N-terminal GST; dsDNA, one strand shown
# T7 sequence: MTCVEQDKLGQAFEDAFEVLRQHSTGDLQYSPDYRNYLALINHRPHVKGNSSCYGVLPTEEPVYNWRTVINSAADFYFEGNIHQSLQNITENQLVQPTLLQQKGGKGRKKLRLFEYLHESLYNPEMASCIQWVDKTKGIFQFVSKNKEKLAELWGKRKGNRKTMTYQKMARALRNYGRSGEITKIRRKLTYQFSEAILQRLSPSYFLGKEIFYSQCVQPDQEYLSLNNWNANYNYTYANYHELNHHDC
# How it was run: as §1
# ELF4 = ELF4 (Homo sapiens, UniProt Q99607 1-663); details: protein: recombinant; tags: N-terminal GST; dsDNA, one strand shown
# How it was run: as §1
# ELK4 = biological target: T8, ELK4 (Homo sapiens, UniProt P28324-2 1-405); details: protein: recombinant; tags: N-terminal GST; dsDNA, one strand shown
# T8 sequence: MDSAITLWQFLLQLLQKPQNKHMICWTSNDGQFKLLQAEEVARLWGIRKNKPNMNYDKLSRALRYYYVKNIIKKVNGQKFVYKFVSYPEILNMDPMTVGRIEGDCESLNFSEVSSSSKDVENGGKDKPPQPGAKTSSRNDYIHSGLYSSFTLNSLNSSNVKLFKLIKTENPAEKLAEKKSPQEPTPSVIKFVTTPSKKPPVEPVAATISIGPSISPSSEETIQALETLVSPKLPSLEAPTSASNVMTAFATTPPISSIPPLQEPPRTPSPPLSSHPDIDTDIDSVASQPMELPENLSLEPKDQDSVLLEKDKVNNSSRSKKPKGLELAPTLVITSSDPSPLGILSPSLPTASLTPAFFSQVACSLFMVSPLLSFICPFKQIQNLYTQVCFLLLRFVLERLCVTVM
# How it was run: as §1
# ETV2 = biological target: T9, ETV2 (Homo sapiens, UniProt O00321 1-342); details: protein: recombinant; tags: N-terminal GST; dsDNA, one strand shown
# T9 sequence: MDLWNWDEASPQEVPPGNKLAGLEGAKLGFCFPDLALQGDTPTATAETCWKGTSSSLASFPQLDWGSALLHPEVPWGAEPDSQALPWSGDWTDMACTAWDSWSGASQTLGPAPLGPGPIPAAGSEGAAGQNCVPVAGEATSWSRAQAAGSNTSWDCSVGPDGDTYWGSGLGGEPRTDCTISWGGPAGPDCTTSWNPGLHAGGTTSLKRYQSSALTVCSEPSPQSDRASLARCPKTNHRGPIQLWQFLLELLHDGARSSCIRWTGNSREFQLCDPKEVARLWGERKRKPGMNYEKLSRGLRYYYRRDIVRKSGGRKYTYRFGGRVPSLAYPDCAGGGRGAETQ
# How it was run: as §1
# ELF3 = biological target: T10, ELF3 (Homo sapiens, UniProt P78545 1-371); details: protein: recombinant; tags: N-terminal GST; dsDNA, one strand shown
# T10 sequence: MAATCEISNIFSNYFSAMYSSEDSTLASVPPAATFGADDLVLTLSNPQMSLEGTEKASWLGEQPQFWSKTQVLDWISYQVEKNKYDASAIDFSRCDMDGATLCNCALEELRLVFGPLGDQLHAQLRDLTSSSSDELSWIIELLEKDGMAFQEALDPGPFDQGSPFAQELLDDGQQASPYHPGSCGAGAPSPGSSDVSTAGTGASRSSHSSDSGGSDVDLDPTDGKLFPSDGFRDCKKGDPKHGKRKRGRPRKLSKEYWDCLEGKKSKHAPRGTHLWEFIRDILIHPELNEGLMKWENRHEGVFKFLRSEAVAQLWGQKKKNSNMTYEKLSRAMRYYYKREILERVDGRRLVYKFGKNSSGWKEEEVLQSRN
# How it was run: as §1
# CRX = CRX (Homo sapiens, UniProt O43186 1-299); details: protein: recombinant; tags: N-terminal GST; dsDNA, one strand shown
# How it was run: as §1
# ETV1 = ETV1 (Homo sapiens, UniProt P50549 1-477); details: protein: recombinant; tags: N-terminal GST; dsDNA, one strand shown
# How it was run: as §1
# Sequence of ETV5 (P41161 whole entry): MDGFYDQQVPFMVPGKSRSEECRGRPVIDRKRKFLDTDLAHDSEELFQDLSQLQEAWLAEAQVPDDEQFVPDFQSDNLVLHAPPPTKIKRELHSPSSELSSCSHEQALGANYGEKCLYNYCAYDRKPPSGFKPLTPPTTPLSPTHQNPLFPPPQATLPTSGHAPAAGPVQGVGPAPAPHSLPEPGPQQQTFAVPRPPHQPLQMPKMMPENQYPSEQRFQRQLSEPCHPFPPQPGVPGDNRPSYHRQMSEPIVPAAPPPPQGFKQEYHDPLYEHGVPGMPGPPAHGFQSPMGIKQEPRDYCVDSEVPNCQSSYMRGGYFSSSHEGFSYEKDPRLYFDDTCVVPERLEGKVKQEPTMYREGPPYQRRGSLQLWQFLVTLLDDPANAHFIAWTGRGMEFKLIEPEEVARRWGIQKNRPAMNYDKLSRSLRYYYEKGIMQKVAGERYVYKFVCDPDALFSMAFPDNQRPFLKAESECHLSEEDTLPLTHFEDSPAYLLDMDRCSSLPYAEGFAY
# Sequence of HSF1 (Q00613 whole entry): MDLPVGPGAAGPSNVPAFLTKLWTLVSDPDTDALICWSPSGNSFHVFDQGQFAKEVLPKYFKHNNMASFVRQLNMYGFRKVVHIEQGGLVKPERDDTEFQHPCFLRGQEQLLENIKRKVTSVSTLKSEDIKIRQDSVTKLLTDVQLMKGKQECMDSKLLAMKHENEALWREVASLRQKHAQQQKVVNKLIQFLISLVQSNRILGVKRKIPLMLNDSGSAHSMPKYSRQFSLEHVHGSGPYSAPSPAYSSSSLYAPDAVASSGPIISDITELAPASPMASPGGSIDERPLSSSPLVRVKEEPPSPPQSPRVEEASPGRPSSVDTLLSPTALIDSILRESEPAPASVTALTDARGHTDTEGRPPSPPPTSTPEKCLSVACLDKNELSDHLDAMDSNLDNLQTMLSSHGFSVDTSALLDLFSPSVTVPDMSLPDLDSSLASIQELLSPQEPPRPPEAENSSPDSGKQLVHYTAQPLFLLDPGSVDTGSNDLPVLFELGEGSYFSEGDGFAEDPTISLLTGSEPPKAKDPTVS
# Sequence of SPIB (Q01892 whole entry): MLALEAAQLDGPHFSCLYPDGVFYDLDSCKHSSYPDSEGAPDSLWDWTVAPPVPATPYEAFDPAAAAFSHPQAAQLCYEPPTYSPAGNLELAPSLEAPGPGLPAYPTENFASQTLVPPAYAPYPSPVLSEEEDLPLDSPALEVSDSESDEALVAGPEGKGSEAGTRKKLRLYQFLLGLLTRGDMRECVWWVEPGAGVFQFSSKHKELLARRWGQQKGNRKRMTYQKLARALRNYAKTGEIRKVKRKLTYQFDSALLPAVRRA
# Sequence of ELF1 (P32519 whole entry): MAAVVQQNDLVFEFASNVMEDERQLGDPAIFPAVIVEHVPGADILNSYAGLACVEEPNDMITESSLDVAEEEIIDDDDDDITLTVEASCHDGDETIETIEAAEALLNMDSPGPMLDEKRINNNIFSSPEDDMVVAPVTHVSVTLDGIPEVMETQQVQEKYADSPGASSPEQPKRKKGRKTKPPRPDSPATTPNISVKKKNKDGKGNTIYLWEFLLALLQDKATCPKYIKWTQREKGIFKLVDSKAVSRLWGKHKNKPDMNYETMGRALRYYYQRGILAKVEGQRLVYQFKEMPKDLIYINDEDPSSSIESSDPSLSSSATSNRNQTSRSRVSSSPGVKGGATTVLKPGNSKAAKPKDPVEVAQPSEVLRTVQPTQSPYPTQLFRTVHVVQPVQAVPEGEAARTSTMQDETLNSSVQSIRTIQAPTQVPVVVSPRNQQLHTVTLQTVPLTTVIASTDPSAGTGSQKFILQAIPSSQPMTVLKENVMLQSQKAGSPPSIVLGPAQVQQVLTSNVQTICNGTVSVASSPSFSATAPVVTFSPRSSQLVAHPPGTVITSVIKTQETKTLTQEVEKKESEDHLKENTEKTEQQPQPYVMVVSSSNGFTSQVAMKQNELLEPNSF
# Sequence of ETV1 (P50549 whole entry): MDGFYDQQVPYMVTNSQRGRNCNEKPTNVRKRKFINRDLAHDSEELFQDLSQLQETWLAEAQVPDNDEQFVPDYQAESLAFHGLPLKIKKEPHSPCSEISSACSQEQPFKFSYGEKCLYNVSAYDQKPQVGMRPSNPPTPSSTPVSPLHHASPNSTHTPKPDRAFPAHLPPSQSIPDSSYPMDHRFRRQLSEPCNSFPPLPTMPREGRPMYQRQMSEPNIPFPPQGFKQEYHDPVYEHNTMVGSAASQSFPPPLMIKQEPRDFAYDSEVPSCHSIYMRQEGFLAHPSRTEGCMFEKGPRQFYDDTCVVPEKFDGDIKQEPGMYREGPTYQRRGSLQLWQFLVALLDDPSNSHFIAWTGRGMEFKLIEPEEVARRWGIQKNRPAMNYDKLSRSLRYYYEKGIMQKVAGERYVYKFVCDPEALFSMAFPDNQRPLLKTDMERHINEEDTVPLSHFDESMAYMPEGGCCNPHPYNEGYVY
# Sequence of CRX (O43186 whole entry): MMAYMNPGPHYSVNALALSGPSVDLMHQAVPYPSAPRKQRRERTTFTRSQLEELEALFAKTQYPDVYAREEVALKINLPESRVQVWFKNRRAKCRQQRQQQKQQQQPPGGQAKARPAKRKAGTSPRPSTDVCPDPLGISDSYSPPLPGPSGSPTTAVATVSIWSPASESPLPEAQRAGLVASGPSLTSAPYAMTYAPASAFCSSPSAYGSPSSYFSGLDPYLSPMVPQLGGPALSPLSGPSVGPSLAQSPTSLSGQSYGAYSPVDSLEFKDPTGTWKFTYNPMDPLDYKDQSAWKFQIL
# Sequence of ELF4 (Q99607 whole entry): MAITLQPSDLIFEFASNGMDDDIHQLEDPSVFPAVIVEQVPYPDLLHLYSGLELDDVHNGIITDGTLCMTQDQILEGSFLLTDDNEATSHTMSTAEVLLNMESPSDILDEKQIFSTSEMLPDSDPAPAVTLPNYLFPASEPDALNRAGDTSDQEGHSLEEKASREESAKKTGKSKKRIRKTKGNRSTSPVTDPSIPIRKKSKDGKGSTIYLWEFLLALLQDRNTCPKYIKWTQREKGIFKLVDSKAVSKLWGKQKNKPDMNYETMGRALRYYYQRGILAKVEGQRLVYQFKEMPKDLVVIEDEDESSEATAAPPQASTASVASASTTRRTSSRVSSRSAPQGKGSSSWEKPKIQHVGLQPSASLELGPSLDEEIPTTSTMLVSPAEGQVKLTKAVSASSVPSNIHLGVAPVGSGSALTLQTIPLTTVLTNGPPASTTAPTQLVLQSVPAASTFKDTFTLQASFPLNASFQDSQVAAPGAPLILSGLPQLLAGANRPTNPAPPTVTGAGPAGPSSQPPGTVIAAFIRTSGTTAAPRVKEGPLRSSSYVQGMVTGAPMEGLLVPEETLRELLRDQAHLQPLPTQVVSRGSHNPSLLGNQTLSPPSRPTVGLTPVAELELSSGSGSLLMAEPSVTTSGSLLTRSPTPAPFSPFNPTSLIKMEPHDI
sequence,measurement,setting,value
TCTATG,binding signal,FLI1,"1.12 fold enrichment (6-mer frequency, TF over GST control)"
same,binding signal,ELK1,"1.2 fold enrichment (6-mer frequency, TF over GST control)"
same,binding signal,GABPA,"1.21 fold enrichment (6-mer frequency, TF over GST control)"
same,binding signal,ERG,"1.03 fold enrichment (6-mer frequency, TF over GST control)"
same,binding signal,ELF1,"1.12 fold enrichment (6-mer frequency, TF over GST control)"
same,binding signal,EHF,"1.13 fold enrichment (6-mer frequency, TF over GST control)"
same,binding signal,SPI1,"1.09 fold enrichment (6-mer frequency, TF over GST control)"
same,binding signal,SPIB,"1.12 fold enrichment (6-mer frequency, TF over GST control)"
same,binding signal,FEV,"1.06 fold enrichment (6-mer frequency, TF over GST control)"
same,binding signal,ETV5,"1.1 fold enrichment (6-mer frequency, TF over GST control)"
same,binding signal,HSF1,"1.16 fold enrichment (6-mer frequency, TF over GST control)"
same,binding signal,SPIC,"1.11 fold enrichment (6-mer frequency, TF over GST control)"
same,binding signal,ELF4,"1.14 fold enrichment (6-mer frequency, TF over GST control)"
same,binding signal,ELK4,"1.16 fold enrichment (6-mer frequency, TF over GST control)"
same,binding signal,ETV2,"1.25 fold enrichment (6-mer frequency, TF over GST control)"
same,binding signal,ELF3,"1.1 fold enrichment (6-mer frequency, TF over GST control)"
same,binding signal,CRX,"1.11 fold enrichment (6-mer frequency, TF over GST control)"
same,binding signal,ETV1,"1.1 fold enrichment (6-mer frequency, TF over GST control)"
